The whole screen tested about 16,000 compounds, of which about 5,800 (36%) were called active. Roughly 23% stayed inconclusive and do not appear here. The call rests on the fitted dose curve; in most records, active means well fitted curve in the direction sought with a large enough effect; inconclusive means small, poorly fitted or top-dose-only effect, or effect the other way; inactive means no such curve, though single readings can be large or run the other way. Some of the results follow.
biological target: Cytochrome P450 2C19 (Homo sapiens) (UniProt P33261); experiment: Cytochrome panel assay with activity outcomes; conditions: recombinant CYP, pro-luciferin dealkylation, luminescence, p450-cyp2c19; series mostly up to 57.1 µM
Sequence (P33261 whole entry, looked up): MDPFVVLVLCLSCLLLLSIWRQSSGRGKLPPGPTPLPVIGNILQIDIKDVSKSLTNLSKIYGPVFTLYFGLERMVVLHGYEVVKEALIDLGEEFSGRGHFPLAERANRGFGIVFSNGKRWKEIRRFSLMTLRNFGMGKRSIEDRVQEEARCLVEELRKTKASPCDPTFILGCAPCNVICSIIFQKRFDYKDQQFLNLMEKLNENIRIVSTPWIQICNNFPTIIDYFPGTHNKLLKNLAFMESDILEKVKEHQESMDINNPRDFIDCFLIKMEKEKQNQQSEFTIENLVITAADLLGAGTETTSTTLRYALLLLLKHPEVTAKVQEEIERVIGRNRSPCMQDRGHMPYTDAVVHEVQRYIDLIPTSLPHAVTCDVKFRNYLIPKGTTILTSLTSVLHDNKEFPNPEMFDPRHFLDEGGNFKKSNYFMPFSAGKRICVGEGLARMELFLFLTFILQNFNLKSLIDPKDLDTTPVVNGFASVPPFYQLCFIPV
On the % scale 0 is the no-effect control and ±100 the full control effect.

Row | SMILES | AC50 | activity, negative = inhibition
1 | CC1(C)Cc2c(sc3c2C(=O)N(c2ccccc2)C2=NCCN23)CS1 | inactive | 
2 | COc1ccc(/C(C#N)=C/c2c(-c3ccc(Cl)cc3)nc3c(C)cccn23)cc1 | 3.16 µM (active) | 
3 | Nc1nc(Sc2ccc([N+](=O)[O-])c3nonc23)c2[nH]cnc2n1 | 1.58 µM (active) | 
4 | N[C@@H]1CONC1=O | inactive | 
5 | C=C(CC)C(=O)c1ccc(OCC(=O)O)c(Cl)c1Cl | inactive | 
6 | COc1ccc2[nH]cc(CCNc3ncncc3-c3ccc(N(C)C)cc3)c2c1 | 1.58 µM (active) | 
7 | CN(C)c1ccc(-c2ccc3ncnc(NCc4ccccc4)c3c2)cc1 | 7.94 µM (active) | 
8 | C[N+]1(C)CCC(=C(c2ccccc2)c2ccccc2)CC1 | inactive | 
9 | Nc1ccc(S(=O)(=O)Nc2cnc3ccccc3n2)cc1 | inactive | 
10 | CC(C)(N)C(=O)N[C@@H]1C(=O)N2[C@@H]1SC(C)(C)[C@H]2C(=O)O |  | 2.03% [at 11.4 µM] (inactive)
11 | Cc1ccc(C(=O)COC(=O)c2ccccc2N2C(=O)C3C4CCC(C4)C3C2=O)cc1C (configuration not stated) | 14.1 µM (active) | 
12 | Fc1cc(Br)ccc1NC(=S)NCCc1ccccc1 | 1.58 µM (active) | 
13 | NC(=O)OCC(COC(N)=O)c1ccccc1 | inactive | 
14 | O=C(CCN1CCN(c2ccccc2F)CC1)Nc1ccccc1F | 4.47 µM (active) | 
15 | CC(=O)NCCNc1nc(-c2ccc(N(C)C)cc2)nc2ccccc12 | inactive | 
16 | Cc1ccccc1CNc1ncnc2c1ncn2[C@@H]1O[C@@H](CO)[C@H](O)[C@@H]1O | inactive | 
17 | c1cncc(CNc2ncnc3ccc(-c4ccoc4)cc23)c1 | 0.0251 µM (active) | 
18 | CCc1nnc(SCc2ccc(OC(C)C)cc2)n1N | 10 µM (active) | 
19 | O=C(Nc1ccccc1)c1cc(-n2cnnc2)ccc1Cl | inactive | 
20 | O=C(Nc1ccc2c(c1)nc1n2CCN(C2CCCCC2)C1)NC1CCCCC1 | 14.1 µM (active) | 
21 | Cc1[nH]nc2nc(SCC(=O)NCC3CCCO3)n(-c3ccc(Br)cc3)c(=N)c12 (configuration not stated) | 11.2 µM (active) | 
22 | O=C(NC(NC(=S)Nc1cc(Cl)ccc1Cl)C(Cl)(Cl)Cl)c1ccco1 (configuration not stated) | 1.58 µM (active) | 
23 | O=C(/C=C\c1ccc(O)c(O)c1)O[C@@H]1C[C@](O)(C(=O)O)C[C@@H](O)[C@@H]1O |  | 5.78% [at 25.6 µM] (inactive)
24 | CCC(C)Nc1c([N+](=O)[O-])cc(C)cc1[N+](=O)[O-] (configuration not stated) | 7.94 µM (active) | 
25 | CCCn1nc(C(=O)NCC(C)(C)N2CCOCC2)c2ccccc2c1=O | 17.8 µM (active) | 
26 | COc1cccc(CNc2ccc(F)c(Cl)c2)c1O | 3.16 µM (active) | 
27 | COC(=O)c1c(-c2ccc3ccccc3c2)csc1NC(=O)Cc1ccc(OC)c(OC)c1 | 1.41 µM (active) | 
